For 67 molecules, INHIBITION results are on record in ChEMBL document CHEMBL4513216, “Probing the Open Global Health Chemical Diversity Library for Multistage-Active Starting Points for Next-Generation Antimalarials” (ACS Infect Dis, 2020).

Structures are written as SMILES. About 8,600 (12%) of roughly 69,000 compounds showed an effect of 50% or more. Shown is part of a subset that was picked to be rich in strong results.

This experiment has as its system Plasmodium berghei. Put plainly: Screen against P. berghei liver stage (PbLuc), transformed with Luciferase, at 10uM. Type of experiment: functional, HepG2. Conditions: tested at 10 uM.
For `Cc1cc(C(=O)N2CCCC(c3cc(C(F)(F)F)[nH]n3)C2)[nH]n1` (configuration not stated), the INHIBITION was determined as 29.7%.

`CNc1nc(C(=O)N2CCCn3nc(C(=O)N4CCCC4)cc3C2)cs1`: the INHIBITION turned out to be 26.5%. As for `Nc1cnc(-c2ccc(F)cc2Cl)cn1`, the figure is 38.2%; as for `O=S(=O)(N1CCOCC1)N1CCCC1Cn1cccn1` (configuration not stated), -5.71%. As for `Cc1ccc(CN(CCCN(C)C)Cc2cnc(N(C)C)nc2)o1`, the figure is 15.395%; as for `Cn1ncc2c1C(COCC1CC1)CN(Cc1ccsc1)C2` (configuration not stated), 4.57%; as for `Cc1ccc(C(=O)N2CCCC(CNS(C)(=O)=O)C2)o1` (configuration not stated), 26.4%. On to `CC(C)CC(=O)N1CC[C@H]2N(C)CC[C@@]2(C(=O)Nc2cccnc2)CC1`, for which the INHIBITION is given as 26.7%. As to `Cc1cccc(N2CCC3(CCCN(C(=O)c4cccnc4)C3)C2)n1` (configuration not stated), the INHIBITION was -19.1%. `O=C(NCc1nc(NC2CCCC2)c2cc(Cl)ccc2n1)c1cscn1`: the INHIBITION was found to be 54.6%. As for `CC1CN(CC(=O)NC(C2CC2)C2CC2)CCN1Cc1nccn1C` (configuration not stated), the figure is -43.05%; as for `CCC=C(C)C(=O)NCc1ccnc(OC2CCOCC2)c1`, 56%; as for `CCn1ncnc1CN1CCC(CNC(=O)c2cccc(C)n2)C1` (configuration not stated), 15.4%. In the case of `CN(C)C(=O)CNC(=O)c1nc(C2CC2)n(-c2ccccc2Cl)n1`, the INHIBITION is -20.8%. With `CN(CC1(C)COC1)C(=O)c1cc(-c2ccnn2C)nc2ccccc12` the figure was 1.9%. With `CCc1nc2c(c(N3CCOCC3)n1)CCN(C(=O)c1ccon1)CC2` the figure was 52.2%. As for `Cc1cnn(CC(C)Nc2cnc3ccccc3n2)c1` (configuration not stated), the figure is -26.8%; as for `CS(=O)(=O)CC(=O)N1C[C@H]2CCC[C@@]2(COCc2ccncc2)C1`, 31.2%; as for `c1cncc(CNc2cncc(C3CCCN3)n2)c1` (configuration not stated), 6.26%. On to `Cc1ncsc1-c1nc(CC2CCN(C)CC2)nn1Cc1ccccc1`, for which the INHIBITION is reported as 47.5%. With `COc1ccc(S(=O)(=O)N2Cc3c(CN(C)C)nn(C)c3C2)cc1` the figure was -6.23%; with `Cc1cc(O)c(OCC(=O)Nc2nccs2)cn1`, -18%. As to `O=C(c1ccc(-c2cccc3c2CCNC3)o1)N1CCCC1`, the INHIBITION is listed as 9.56%.

As for `CN1CC(=O)N(c2cccc(F)c2)CC12CCN(S(C)(=O)=O)C2` (configuration not stated), the INHIBITION is on record as -5.12%. As for `Cc1cc(CN(C)C(=O)C2CC(c3cccc(F)c3)=NO2)no1` (configuration not stated), the figure is 7.24%; as for `Cc1nc(O)ccc1C(=O)NCc1ncoc1C`, -17.3%. As for `CCc1nc(C#N)c(N2CCC(c3nc(-c4ccccc4)no3)CC2)o1`, the figure is 34.6%.

As for `CC(=O)N1CCCN(C(=O)NC(C)c2csc3ccccc23)CC1` (configuration not stated), the INHIBITION was determined as 21.8%. As to `c1ccc2c(c1)N(CC1CCOC1)CC21CCN(c2cnccn2)CC1` (configuration not stated), the INHIBITION amounted to 84.7%. In the case of `Cc1nnc(CN(C)C2CCCN(Cc3noc(C4CC4)n3)C2)o1` (configuration not stated), the INHIBITION was found to be 27.8%. As for `CNC(=O)Cc1ccc(NC(=O)NC(C)C(C)C)cc1` (configuration not stated), the figure is -9.48%; as for `CS(=O)(=O)N1CCCC(Cc2cnc(Br)cn2)CC1` (configuration not stated), 37.8%. Consider `CC(CC#N)n1ccc(C(F)(F)F)n1` (configuration not stated), for which the INHIBITION is -6.3%. As for `Cn1nccc1CNC(=O)Nc1cc(C(F)(F)F)c[nH]c1=O`, the figure is 55.1%; as for `CC(Cc1ccco1)NC(=O)NCc1ncnn1C` (configuration not stated), 86.2%; as for `CS(=O)(=O)N1Cc2nc(C(=O)NCc3ccccc3)oc2C1`, 24.6%. As for `Cc1occc1C(=O)N1CCOCC2(CCN(Cc3nccs3)C2)C1` (configuration not stated), the INHIBITION was found to be 18.5%. In the case of `COc1ccc(C2CCCN2C(=O)NCCNc2ccccn2)cc1` (configuration not stated), the INHIBITION is -21.2%. As for `O=C(Cc1ccccc1)N1Cc2nccn2CC(CN2CCCC2)C1` (configuration not stated), the figure is 11.3%; as for `O=C(Cc1csc(-c2ccco2)n1)N1CCSCC1`, -5.25%. With `CCOc1c(OC)cc(C=Cc2ncc(C(=O)NC)s2)cc1OC` the figure was 52.6%; with `COc1ncnc(N)c1CNCc1ccccc1-n1cccn1`, 30.9%; with `Cc1nc(C)n(CC2CN(Cc3ccc4c(c3)OCCO4)CCO2)n1` (configuration not stated), 1.78%. As for `Cc1cc(CNc2ccccc2Cl)no1`, the figure is -38.9%; as for `COCc1nc(CNc2cc(C)on2)cs1`, 51.7%.

As for `O=C(NCCc1noc(C2CCCC2)n1)c1cn2ccsc2n1`, the INHIBITION is 47.2%. With `Cc1nc(N)cc(C2CCN2CCC(N)=O)n1` (configuration not stated) the figure was -4.87%; with `c1ccc(C(Cn2cnnc2)N2CCOCC2)nc1` (configuration not stated), 70.4%.

For the molecule `O=C(Cc1ccc2c(c1)CCO2)N1CCN(c2ccccn2)CC1`, the INHIBITION worked out at -13.5%. As for `COc1ccc(OC)c(C(=O)N2CCCCC2Cn2cccn2)c1` (configuration not stated), the figure is 14.4%. In the case of `O=C(Cc1ccccc1)NCCNS(=O)(=O)C1CCCCC1`, the INHIBITION is 18.2%. As for `Cc1nc(COCc2nc3c(o2)CN(C(=O)c2ccc[nH]2)C3)cs1`, the figure is -13.9%; as for `CC(=O)Nc1nc2c(s1)C(C)(C)Nc1ccccc1S2`, 59%. As for `COc1c(CNCc2ccnc(N3CCCCC3)c2)c(C)nn1C`, the figure is 87.3%; as for `CN(C)C(=O)N1Cc2ncn(C)c2C(COCC2CCOCC2)C1` (configuration not stated), 6.6%; as for `COc1ccccc1OC1CN(c2ccncc2)C1`, 38.8%.

For the molecule `O=C(c1cccnc1N1CCCC1)N1CCOC(c2ccccc2)C1` (configuration not stated), the INHIBITION came to -30.2%. As for `C[C@@H]1CN(C(=O)Cc2ccsc2)C[C@]12CCN(CCN(C)C)C2=O`, the figure is 26%; as for `CN(C)C(=O)NC[C@@H]1OC[C@H]2CN(Cc3cccc(F)c3)CC[C@H]21`, 69.6%; as for `COc1ccc(CC2CN(C(=O)c3ocnc3C)CCO2)cc1` (configuration not stated), 46.4%.

`Cc1cc(C2CCCN2C(=O)CN(C)Cc2ccccc2)no1` (configuration not stated): the INHIBITION is 58.7%. With `CC(C)(C)c1nccc(N2CCCCC2CCNS(C)(=O)=O)n1` (configuration not stated) the figure was -1.79%.

In the case of `Cc1[nH]c2cc(C3CCCCN3C(=O)C3CC3)nn2c(=O)c1C` (configuration not stated), the INHIBITION was -3.02%.

For `O=C(NCCc1ccccn1)[C@@]12CCO[C@@H]1CCN(c1ncccn1)C2`, the INHIBITION was determined as 34.6%.

`O=C(NCc1ccccn1)[C@@]12CCO[C@@H]1CCN(Cc1ccccn1)C2`: the INHIBITION was found to be 51.2%.

As for `Cc1cc(CN(C)CCC(O)c2ccccc2)nn1C` (configuration not stated), the INHIBITION is reported as -3.3%. With `O=c1cc(C2CCNCC2)nc(CCc2ccccn2)[nH]1` the figure was -0.273%.
